This passage reports growth results from PubChem BioAssay (NCI).

Among the test systems are K-562 leukemia; MALME-3M melanoma; MDA-MB-231 breast; RXF 393 renal; SF-268 CNS; SF-295 CNS; SF-539 CNS; UACC-257 melanoma; M14 melanoma; HCT-15 colon; HT29 colon; SNB-75 CNS; SNB-19 CNS; U251 CNS; PC-3 prostate; SK-MEL-5 melanoma; UACC-62 melanoma; LOX IMVI melanoma; SK-MEL-28 melanoma; SK-MEL-2 melanoma.
Common to all, as to assay: NCI-60 one-dose screen, 48 h (100 = growth as untreated, 0 = no growth, -100 = all killed)
Common to all, as to conditions: 10 µM

Structures are written as SMILES. Compounds without any hit were thinned out: in the full panel of roughly 83,000, 20% have a hit.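 Method: cells in 96-well plates; compound added at one concentration; 48 h incubation; percent growth measured; values under 10 scored active.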 A number with no mark means an inactive call. Calls of active or inactive are those of the source.

As for `CCCCCCCCCCCCCCCC(=O)OC1[C@@H](OC(=O)CCCCCCCCCCCCCCC)[C@@H](C(=O)N[C@@H](CCCCN)C(=O)OC)O[C@H]1n1cnc2c(=O)[nH]c(NC(=O)C(C)C)nc21` (some centres undefined), the growth with K-562 leukemia is 82.9%; in the test on MALME-3M melanoma, 98.5%; in the test on MDA-MB-231 breast, 118%; in the test on RXF 393 renal it was 105%; in the test with SF-268 CNS, 97.1%; in the test with SF-295 CNS it was 108%. The growth in the test on SF-539 CNS is 103%; with UACC-257 melanoma, 90.1%; in the test on M14 melanoma it was 93.7%; in the test on HCT-15 colon, 96.6%; in the test with HT29 colon, 98.2%; in the test with SNB-75 CNS, 94.1%. Also, the growth with SNB-19 CNS was 93.5%; in the test on U251 CNS, 90.2%; in the test with PC-3 prostate it was 103%; in the test on SK-MEL-5 melanoma, 101%; in the test on UACC-62 melanoma, 111%; with LOX IMVI melanoma it was 93.5%. Further, in the test on SK-MEL-28 melanoma, the growth is 113%.

Consider `COc1ccc2c(c1OC)O/C(=C\c1ncc([N+](=O)[O-])n1C)C2=O`, for which the growth is 28.8% with K-562 leukemia; -68.9% (active) in the test with MALME-3M melanoma; -20.7% (active) in the test on MDA-MB-231 breast; -65.7% (active) in the test on RXF 393 renal; -5.54% (active) with SF-268 CNS; 55.3% with SF-295 CNS. Besides, the growth is 63.5% in the test with SF-539 CNS; -55.8% (active) in the test with UACC-257 melanoma; -59.1% (active) with M14 melanoma; 1.65% (active) with HCT-15 colon; -20.8% (active) in the test with HT29 colon; 76.6% with SNB-75 CNS. Also, the growth was 66.2% with SNB-19 CNS; 55.2% in the test with U251 CNS; 60.2% in the test on PC-3 prostate; -66.5% (active) in the test with SK-MEL-5 melanoma; 0.211% (active) in the test on UACC-62 melanoma; 0.891% (active) in the test with LOX IMVI melanoma. Besides, the growth with SK-MEL-28 melanoma was -38% (active); with SK-MEL-2 melanoma, -58.9% (active).

With `O=C(O)CCCCSc1ncnc2nc[nH]c12`, the growth in the test on K-562 leukemia was 102%; with MALME-3M melanoma, 96.2%; in the test with MDA-MB-231 breast it was 113%; with RXF 393 renal, 105%; in the test on SF-268 CNS, 98.9%; in the test on SF-295 CNS, 101%. Further, the growth in the test on SF-539 CNS is 102%; in the test on UACC-257 melanoma, 99.6%; in the test on M14 melanoma, 103%; in the test on HCT-15 colon it was 102%; with HT29 colon, 106%; in the test on SNB-75 CNS, 102%. Further, the growth in the test on SNB-19 CNS is 107%; in the test on U251 CNS, 95.5%; in the test on PC-3 prostate, 99.1%; in the test with SK-MEL-5 melanoma, 101%; with UACC-62 melanoma it was 111%; in the test on LOX IMVI melanoma, 92.3%. Moreover, the growth was 112% in the test with SK-MEL-28 melanoma and 92.4% in the test with SK-MEL-2 melanoma.

In the case of `Cc1nc2c(c(=O)[nH]1)OCN(Cc1ccccc1)C2`, the growth with K-562 leukemia is 88%; in the test on MALME-3M melanoma it was 87%; in the test with MDA-MB-231 breast, 107%; with RXF 393 renal it was 118%; in the test on SF-268 CNS, 103%; in the test on SF-295 CNS, 107%. Moreover, the growth in the test on SF-539 CNS is 109%; in the test on UACC-257 melanoma, 97.8%; in the test on M14 melanoma, 101%; in the test with HCT-15 colon, 99.4%; with HT29 colon, 105%; in the test on SNB-75 CNS it was 89.6%. Besides, the growth was 97.2% in the test with SNB-19 CNS; 108% with U251 CNS; 89.1% with PC-3 prostate; 102% with SK-MEL-5 melanoma; 105% in the test with UACC-62 melanoma; 101% with LOX IMVI melanoma. For the same compound, the growth in the test with SK-MEL-28 melanoma is 105%; with SK-MEL-2 melanoma, 130%.

With `CC(=O)c1nc2ccccc2n1CCN1CCN(C)CC1`, the growth in the test on K-562 leukemia was 15.3%; in the test with MALME-3M melanoma, 17.6%; in the test with MDA-MB-231 breast it was 42.9%; in the test on RXF 393 renal, 48%; in the test on SF-268 CNS it was 48.1%; in the test on SF-295 CNS, 153%. Besides, the growth is 35.3% in the test on SF-539 CNS; 49.8% in the test on UACC-257 melanoma; 20.5% with M14 melanoma; 98.9% with HCT-15 colon; -3.6% (active) in the test with HT29 colon; 6.87% (active) with SNB-75 CNS. For the same compound, the growth in the test on SNB-19 CNS is 73.7%; in the test with U251 CNS, 28.4%; in the test on PC-3 prostate it was 33.4%; with SK-MEL-5 melanoma it was 38.5%; with UACC-62 melanoma, 50.7%; in the test on LOX IMVI melanoma, 36.7%. The growth in the test with SK-MEL-28 melanoma is 48%; with SK-MEL-2 melanoma, 25.4%.

For the compound `Nc1ccc2c(c1)Cc1cc(N)c(Br)cc1-2`, the growth with K-562 leukemia was 99.7%; in the test on MALME-3M melanoma, 104%; in the test with MDA-MB-231 breast, 116%; in the test with RXF 393 renal, 111%; in the test with SF-268 CNS, 109%; in the test with SF-295 CNS, 76.8%. Further, the growth was 83.1% in the test on SF-539 CNS; 109% with UACC-257 melanoma; 102% in the test with M14 melanoma; 97.3% in the test on HCT-15 colon; 107% in the test with HT29 colon; 67.1% with SNB-75 CNS. For the same compound, the growth with SNB-19 CNS is 114%; in the test with U251 CNS, 108%; in the test on PC-3 prostate, 96.9%; in the test with SK-MEL-5 melanoma, 97.8%; with UACC-62 melanoma, 96.7%; in the test with LOX IMVI melanoma it was 96.8%. For the same compound, the values for the growth in the test on SK-MEL-28 melanoma and in the test on SK-MEL-2 melanoma were 115% and 116%, respectively.

Turning to `C[C@@H]1C=C2C(=O)O[C@@H]3CC[C@H](C1)[C@]23O`, the growth in the test on K-562 leukemia was 27.5%; in the test on MALME-3M melanoma, 93.2%; in the test on MDA-MB-231 breast, 89%; in the test with RXF 393 renal it was 9.76% (active); with SF-268 CNS, 93.3%; with SF-295 CNS, 114%. Further, the growth in the test with SF-539 CNS was 90.8%; in the test with UACC-257 melanoma, 46.8%; in the test on M14 melanoma, 80.2%; in the test on HCT-15 colon it was 62.5%; in the test on HT29 colon, 73.8%; in the test on SNB-75 CNS, 69.3%. Further, the growth is 105% in the test with SNB-19 CNS; 87.6% in the test on U251 CNS; 87.2% in the test with PC-3 prostate; 92.8% with SK-MEL-5 melanoma; 91.6% in the test on UACC-62 melanoma; 55.1% in the test with LOX IMVI melanoma. Also, the growth was 88.1% in the test with SK-MEL-28 melanoma and 97.3% in the test with SK-MEL-2 melanoma.

Turning to `Cc1cccc(NC2=C(C#N)C(=O)NC3(CCCC3)S2)c1`, the growth with K-562 leukemia was 95.3%; with MALME-3M melanoma, 104%; in the test on MDA-MB-231 breast, 110%; in the test on RXF 393 renal it was 102%; in the test on SF-268 CNS, 103%; in the test on SF-295 CNS, 108%. Further, the growth with SF-539 CNS is 91.5%; with UACC-257 melanoma, -4.62% (active); in the test on M14 melanoma it was 105%; in the test with HCT-15 colon, 95.8%; in the test with HT29 colon, 103%; with SNB-75 CNS, 90.7%. Also, the growth in the test with SNB-19 CNS is 94.2%; with U251 CNS it was 97.4%; in the test with PC-3 prostate, 105%; with SK-MEL-5 melanoma it was 95.7%; in the test on UACC-62 melanoma it was 98.7%; in the test with LOX IMVI melanoma, 96.5%. The growth with SK-MEL-28 melanoma is 105%; in the test with SK-MEL-2 melanoma, 98.2%.
